Rows were chosen to be rich in hits. Some 12% of all compounds tested hit in one or more screens of this group.
D1 mod: allosterically modulates the human D1 dopamine receptor | HEK293 D1, CRE-luciferase, dopamine EC30 potentiation; actives deviate in either direction | B-score at 10 µM | hit rate 5.9% among 58,000 | AID 641;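 active means luminescence count or its row- and column-corrected plate score outside the 99.7% band of the plate's sample wells, on either side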
Target sequence (P21728 whole entry, looked up): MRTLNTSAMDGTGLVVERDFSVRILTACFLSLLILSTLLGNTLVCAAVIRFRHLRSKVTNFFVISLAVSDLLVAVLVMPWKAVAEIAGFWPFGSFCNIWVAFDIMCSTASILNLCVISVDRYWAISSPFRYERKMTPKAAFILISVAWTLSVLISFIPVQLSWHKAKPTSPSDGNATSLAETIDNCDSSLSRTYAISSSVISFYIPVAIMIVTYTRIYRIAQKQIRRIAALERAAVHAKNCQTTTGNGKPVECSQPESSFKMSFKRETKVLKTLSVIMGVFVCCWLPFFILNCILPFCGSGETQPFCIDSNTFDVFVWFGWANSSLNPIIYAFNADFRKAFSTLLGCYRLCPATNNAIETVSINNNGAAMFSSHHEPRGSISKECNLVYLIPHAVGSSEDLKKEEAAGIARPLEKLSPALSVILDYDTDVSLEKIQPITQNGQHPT
Cav3 T inh: inhibitors of human Cav3.2 T-type calcium channel; Cav3.2-expressing cells, Fluo-4 calcium fluorescence FDSS; active compounds read low; B-score at 10 µM; hit rate 4% among 100,000; AID 449739;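 active means single-dose well whose peak fluorescence ratio is a statistical outlier from its plate by either plate-standardised score or position-corrected B-score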
DAT uptake mod: modulates human dopamine transporter uptake under cocaine. Q01959. LLC-PK1 hDAT cells, [14C]-dopamine uptake with cocaine IC80; actives deviate in either direction. B-score at 10 µM. hit rate 1.3% among 110,000. AID 449768;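 active means Z score or B-score, a plate-position-corrected score, falls beyond the plate's 99.7% confidence bounds, in either direction; inactive means both scores lie inside the 99.7% bounds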;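 further: scored against the spread of the other compound wells on the same plate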
PostGolgi ctrl: inhibits growth of the yeast control strain. efflux-deficient yeast background strain, growth absorbance A615, 16 h. inhibition, % at 10 µM. hit rate 5% among 98,000
PostGolgi yeast: growth inhibition of a yeast mutant, post-Golgi transport screen; post-Golgi transport phenotypic cell assay; inhibition, % at 10 µM; hit rate 0.9% among 98,000;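 further: yeast cells grown in 1536-well plates; yeast grown about 18 h at 30C before absorbance read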
PLAP act: human PLAP activation; P05187; purified PLAP enzyme, luminescent substrate read-out; active compounds read high; activation fold at 20 µM; hit rate 1.2% among 96,000; in the data active means activation fold above about 2
Starred values were filed as active, the others as inactive; nt = no result shown. Unless noted, no stated cut-off is given here; in the data, active means inhibition above about 30%; inactive means the rest.

SMILES	D1 mod	Cav3 T inh	DAT uptake mod	PostGolgi ctrl	PostGolgi yeast	PLAP act
CCS(=O)(=O)N1CCC(C(=O)N2CCOCC2)CC1	0.56	0.57	0.81	3	-5	1
Cc1cccc(-n2ncc3c(NC(C)C)ncnc32)c1	-3.6*	0.12	1.1	-6	-2	1.1
Cc1csc(NC(=O)c2nc(-c3ccccc3)n(-c3ccccc3)n2)n1	0.078	-2.4	1.6	8	38*	2.8*
O=C(Nc1nc2ccccc2s1)C1CC(=O)N(c2ccccc2)C1 (stereo not drawn)	nt	-5.1*	0.65	-3	-7	1
O=C1CCCc2ccccc2N1Cc1cccc(Cl)c1	nt	nt	0.2	27	16	0.9
COc1ccc(N/N=C(\C=N\O)C(=O)c2ccc(OC)cc2)cc1	nt	-0.49	0.42	35*	8	0.9
COc1ccccc1N1CCN(C(=O)CN(Cc2ccccc2)S(C)(=O)=O)CC1	-0.52	-0.64	0.057	11	35*	1.5
CCOC(=O)[C@@H]1[C@H]2COc3ccccc3[C@@H]2N2C(=O)N(c3cccc(F)c3)C(=O)[C@]12C	nt	0.4	0.19	nt	nt	nt
CC1=C(C(=O)OCC(Br)(Br)Br)C(c2ccc(Br)cc2)NC(=O)N1CCCC(=O)O (stereo not drawn)	nt	0.089	0.84	nt	nt	nt
COc1ccc([N+](=O)[O-])cc1COc1cc(C)cc2oc(=O)cc(-c3ccccc3)c12	nt	-8.7*	-0.49	26	-1	1.1
O=C(Cc1cccc2ccccc12)N/N=C/c1ccc(F)cc1	nt	-4*	-0.11	-7	-9	0.9
CCOC(=O)c1cnc(SCC(=O)c2ccccc2)nc1N	-0.84	0.054	-0.91	-12	-3	0.9
COc1cccc(-c2nn(-c3ccccc3)cc2C(=O)Nc2nccs2)c1	0.17	-5.2*	-0.46	28	-3	1.3
O=C(COc1ccc(Cl)cc1)NCCSCc1cccc(Cl)c1	nt	-4.3*	-0.0028	39*	5	1.1
CCc1ccc(NC(=O)CN2CCc3ccccc3C2)cc1	nt	-3.5	2.5	23	1	1.5
COC(=O)c1ccc2c(c1)C(C)(C)C(/C=C/c1ccccc1O)=[N+]2C	nt	-3.7*	-3.6*	6	-2	0.4
Cc1cc(NC(=O)CSc2nnc(C3COc4ccccc4O3)o2)no1 (stereo not drawn)	0.32	1.1	-0.55	42*	1	1
Cc1cccc(CSc2nnc(-c3cccs3)n2Cc2ccco2)c1	nt	-5.5*	2.2	24	-5	1.1
O=C(NCc1cccs1)C1CCCN(c2nc3ccccc3o2)C1 (stereo not drawn)	-0.37	0.26	0.63	42*	13	0.8
O=C(c1ccc(F)cc1)C1CCN(CCn2c(=S)[nH]c3ccccc3c2=O)CC1	nt	-4.8*	0.51	nt	nt	nt
CSc1nnc2n(Cc3ccccc3)c(=O)c3c4c(sc3n12)COC(C(C)C)C4 (stereo not drawn)	nt	nt	nt	26	-1	0.8
CCCCC(CC)Cn1c2nc3ccccc3nc2c2c(=N)oc(C)nc21 (stereo not drawn)	1.2	nt	nt	72*	0	1.4
COc1ccccc1CNC(=O)C(=O)NCC1OCCN1S(=O)(=O)c1ccc2c(c1)OCCO2 (stereo not drawn)	nt	0.47	0.38	nt	nt	nt
CC1CCc2c(sc3ncnc(NCCCOC(C)C)c23)C1 (stereo not drawn)	nt	-4.7	0.23	32*	2	1.7
O=C(O)CSCc1c(F)cccc1Cl	nt	0.049	-1.1	11	0	nt
SMILES	D1 mod	Cav3 T inh	DAT uptake mod	PostGolgi ctrl	PostGolgi yeast	PLAP act
Cc1ccc(S(=O)(=O)N2CCC(=O)N(CCOCc3ccc(F)cc3)CC2)cc1	nt	1	nt	nt	nt	nt
COc1ccccc1-c1cc(C(=O)N/N=C/c2ccc(C)s2)c2ccccc2n1	nt	nt	nt	92*	10	1.8
O=C(Nc1cccc(-c2nc3ncccc3o2)c1)c1cc2ccccc2o1	-0.95	-1.5	0.85	35*	11	1.5
O=C1c2ccccc2C(=O)C1c1ccncc1	-3.5*	-0.17	-0.5	-3	-4	0.7
Cc1nc(NC(=O)c2ccccc2)sc1-c1csc(NCCc2ccccc2)n1	nt	-0.22	1.5	12	-8	1.4
CC(C)Cn1c(-c2ccccc2F)n[nH]c1=S	-0.93	0.39	-0.5	33*	8	1.8
CCOC(=O)c1cc2ccccc2n1CCN(CC)CC	nt	0.43	0.01	24	-4	1.6
CCc1ccccc1NC(=O)Cn1nc(C(F)(F)F)cc1C1CC1	nt	-0.53	0.26	17	1	1

Screens: PubChem, several laboratories
